A selection: hits, their analogues and other compounds. The true share with any hit is near 0.56%.
Tb PFK inh: T. brucei PFK enzyme inhibition; O15648; T. brucei PFK, ADP-Glo luminescence; Potency, µM (titrated, usually from 57.5 µM), for the others: at the top dose activity, negative = inhibition, actives largely listed as inhibitors; 0.17% of 330,000 active; AID 485367;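 note: potency is the fitted concentration of half-maximal effect; 0% = uninhibited 1x PFK enzyme wells and -100% = no-enzyme wells; nearly all actives have a fitted effect of over 60% in size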
Target sequence (O15648 whole entry, looked up): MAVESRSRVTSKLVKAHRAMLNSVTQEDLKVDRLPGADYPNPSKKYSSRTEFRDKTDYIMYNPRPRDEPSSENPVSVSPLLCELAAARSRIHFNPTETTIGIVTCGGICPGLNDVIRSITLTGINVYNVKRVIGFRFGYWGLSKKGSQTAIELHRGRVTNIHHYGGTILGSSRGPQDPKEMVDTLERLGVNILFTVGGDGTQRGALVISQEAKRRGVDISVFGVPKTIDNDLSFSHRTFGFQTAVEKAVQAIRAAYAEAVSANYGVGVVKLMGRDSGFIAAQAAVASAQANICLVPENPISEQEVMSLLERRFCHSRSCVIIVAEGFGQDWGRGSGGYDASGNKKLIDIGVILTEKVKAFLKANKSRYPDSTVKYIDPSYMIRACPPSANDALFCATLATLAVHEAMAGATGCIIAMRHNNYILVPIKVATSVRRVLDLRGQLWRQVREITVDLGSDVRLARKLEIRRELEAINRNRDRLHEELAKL
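ADP-Glo luminescence quantified ADP after 45 min at room temperature, with 1.25 nM T. brucei PFK, 0.1 mM ATP and 0.5 mM fructose-6-phosphate in pH 8.0 TEA buffer. qHTS titrations up to 57 µM; curves classified by quality.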
PKM2 activator: PKM2 (human) enzyme activation | P14618 | purified PKM2, Kinase-Glo ATP luminescence, activation; response scale: 0% is enzyme alone, no compound | Potency, µM (series often up to 57.5 µM), for the others: top-dose activation, actives largely listed as activators | 0.34% of 260,000 active; note: potency is the fitted concentration of half-maximal effect; % is set by controls: 0 for no effect and ±100 for the full control effect; nearly all actives have a fitted effect of over 55% in size
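hPK-M2, >95% pure; 0.1 mM ADP / 0.5 mM PEP final; imidazole pH7.2 buffer w/ 7 mM MgCl2, 50 mM KCl; 1 h RT; Kinase-Glo lum. Intermediate enzyme activity for dual inhibitor/activator qHTS.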
GALK inhibitor: inhibitors of human galactokinase. AID 1868. Purified GALK, Kinase-Glo residual ATP luminescence. Potency, µM (doses to about 57.5 µM), without a hit: at the top dose activity change, negative = inhibition, usual class: inhibitors. P51570. 0.007% of 270,000 active; note: potency is the fitted concentration of half-maximal effect; % is set by controls: 0 for no effect and ±100 for the full control effect
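The enzyme phosphorylates galactose (100 uM) using ATP (35 uM); inhibition is detected as higher residual ATP, quantified by bioluminescence after 1 h reaction at room temperature, pH 8.0.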
Luc counter: blocks Kinase-Glo luciferase, a counter-screen artifact; Kinase-Glo luciferase, ATP luminescence, 8 min; Potency, µM (top dose mostly 38.3 µM), without a hit: top-dose activity change, negative = inhibition, usual class: inhibitors; 0.28% of 200,000 active; note: potency is the fitted concentration of half-maximal effect; % is set by controls: 0 for no effect and ±100 for the full control effect; nearly all actives have a fitted effect of over 60% in size
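Recombinant Kinase-Glo luciferase, 10 uM ATP (linear range), luciferin; imidazole pH 7.2 / KCl / MgCl2 / Tween / BSA buffer; 8 min RT; luminescence.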
CBFb-RUNX1 inh: inhibitors of human CBF-beta and RUNX1 interaction. AlphaScreen CBFb-His/RUNX1-biotin binding, biochemical. Potency, µM (series often up to 59.8 µM), for inactives: top-dose activity, negative = inhibition, most hits filed as inhibitors. 230,000 tested, under 10 active. AID 1477; note: % of control where 0% means no effect
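AlphaScreen proximity signal reports loss of binding between His-tagged CBF-beta and biotin-labelled RUNX1, each at 30 nM. Proteins are pre-associated for 20 minutes, compounds added for 15 minutes, then beads for 90 minutes, all at ambient temperature.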
Starred values were filed as active, the others as inactive; [ ] = dose if it differs, or a comment. Calls come from the whole dose curve; as a rule, active = well fitted curve in the direction sought with a large enough effect; inconclusive = small, poorly fitted or top-dose-only effect, or another doubt; inactive = no such curve, though single readings can be large; an effect the other way counts as inactive or inconclusive.

For COc1ccc(C(=O)N2CCN(Cc3ccccc3)CC2)cc1[N+](=O)[O-] the results were Tb PFK inh 2.5%, PKM2 activator 1.7%[11.5 µM] and GALK inhibitor -2.3%.
`Cc1cc(N2CCN(S(=O)(=O)c3ccc4ccccc4c3)CC2)n2ncnc2n1` gave Tb PFK inh -4.0%, PKM2 activator 17.8µM*, GALK inhibitor 3.4%, Luc counter -0.3% and CBFb-RUNX1 inh -10.4%.
For COc1cc(CC(=O)OCC(=O)Nc2ccc(S(=O)(=O)N3CCCC3)cc2)cc(OC)c1OC the results were Tb PFK inh -3.1%, PKM2 activator 20µM*, GALK inhibitor 3.5%, Luc counter -0.9% and CBFb-RUNX1 inh 1.6%.
Screening COc1cccc(CC(=O)N2CCc3nc(-c4ccccc4)c4c(c3C2)CO[C@@H](C)C4)c1 returned PKM2 activator -6.8%[11.5 µM], Luc counter -3.5%[7.66 µM] and CBFb-RUNX1 inh 3.6%[13.1 µM].
`CCN(CC)C(=O)N1CCN(S(=O)(=O)c2c(C)cc(C)cc2C)CC1` gave Tb PFK inh 2.0%, PKM2 activator 0.1%, GALK inhibitor -2.5%, Luc counter 0.3% and CBFb-RUNX1 inh -6.7%.
Screening CSc1ccc(/C=C/C(=O)Nc2ccccc2)cc1 returned Tb PFK inh -9.4%, PKM2 activator -25.2%, GALK inhibitor 4.1%, Luc counter 12.6µM* and CBFb-RUNX1 inh -7.6%.
For COc1ccc(OC)c(CCNC(=O)Cn2sc3nc(C)cc(C)c3c2=O)c1 the results were Tb PFK inh 2.39µM*, PKM2 activator -6.9%, GALK inhibitor 2.0%, Luc counter inconclusive and CBFb-RUNX1 inh inconclusive.
COc1ccc(NC(=O)CSc2n[nH]c(N)n2)c([N+](=O)[O-])c1 was read as Tb PFK inh 1.5%, PKM2 activator 14.1µM*, GALK inhibitor -0.1%, Luc counter -3.6% and CBFb-RUNX1 inh 9.3%.
`COc1cc([N+](=O)[O-])ccc1NC(=O)CSc1nccn1C` gave Tb PFK inh -2.0%, PKM2 activator 12.6µM*, GALK inhibitor 2.3%, Luc counter -0.9% and CBFb-RUNX1 inh 2.6%.
Screening CN1CCN(c2ccc3nc(-c4ccc5nc(-c6ccc(O)cc6)[nH]c5c4)[nH]c3c2)CC1 returned Luc counter -4.4%[7.66 µM].
`Cc1c(C(=O)OCC(C)C)[nH]c2c1C(=O)CC(c1ccco1)C2` (stereo not given) gave Tb PFK inh -20.7%, PKM2 activator inconclusive, GALK inhibitor -2.8%, Luc counter 1.2% and CBFb-RUNX1 inh inconclusive.
For O=C(CS(=O)(=O)c1ccccc1)c1ccc2c(c1)OCCO2 the results were Tb PFK inh -7.8%, PKM2 activator -15.7%, GALK inhibitor 1.8%, Luc counter 10µM* and CBFb-RUNX1 inh 1.3%.
`Cc1ccc(CSc2nnc(SCC(=O)N/N=C/c3c[nH]c4ccccc34)s2)cc1` gave Tb PFK inh -0.7%, PKM2 activator 25.1µM*, GALK inhibitor -2.6%, Luc counter 0.7% and CBFb-RUNX1 inh -5.2%.
For O=C(O)/C(Cc1cn[nH]n1)=N\O the results were Luc counter -3.9%[7.66 µM].
For Cc1ccc(-c2nc3ccccc3n2C)o1 the results were Tb PFK inh -17.6%, PKM2 activator -71.5%, GALK inhibitor 10.5%, Luc counter 7.94µM* and CBFb-RUNX1 inh 2.7%.
For COc1ccc(C(=O)N=c2sc3c(C)ccc(OC)c3n2C)cc1 the results were Tb PFK inh -4.0%, PKM2 activator 2.8%, GALK inhibitor 5.3%, Luc counter 12.6µM* and CBFb-RUNX1 inh 5.8%.
Screening COc1ccc(C=C2C(=O)c3ccccc3C2=O)cc1O returned Tb PFK inh 1.2%, PKM2 activator -26.0%, GALK inhibitor 5.7%, Luc counter 7.94µM* and CBFb-RUNX1 inh -20.9%.
`COc1cc(/C=N\Nc2nc(-c3ccc(C)cc3)c(NC(C)=O)s2)ccc1O` gave Tb PFK inh 0.0%, PKM2 activator 17.8µM*, GALK inhibitor 2.7% and CBFb-RUNX1 inh -1.2%.
For Cc1ccccc1C(=O)Nc1ccc2c(c1)OCCO2 the results were Tb PFK inh -9.9%, PKM2 activator 3.3% and GALK inhibitor 5.5%.
CSc1cccc(NC(=O)/C=C/c2ccccc2)c1 was read as Tb PFK inh -3.6%, PKM2 activator 2.2%, GALK inhibitor 1.6%, Luc counter -1.8% and CBFb-RUNX1 inh 14.0%.
Screening OC1OC[C@H](O)[C@@H](O)[C@@H]1O (stereo not given in full) returned CBFb-RUNX1 inh 14.1%.
Nc1c(C(=O)Nc2ccccc2)sc2nc(-c3cccnc3)ccc12 was read as Tb PFK inh 3.2%, PKM2 activator 11.2µM*, GALK inhibitor -1.9% and CBFb-RUNX1 inh 8.7%.
For O=C(Nc1ccc2c(c1)CCC2)c1ccccc1F the results were Tb PFK inh -18.7%, PKM2 activator -8.5%, GALK inhibitor 2.4%, Luc counter -17.1% and CBFb-RUNX1 inh -4.3%.
CC(C)C[C@H](NC(=O)CNC(=O)[C@H](CCC(N)=O)NC(=O)[C@H](CC(C)C)NC(=O)[C@H](CC(C)C)NC(=O)[C@H](CCCNC(=N)N)NC(=O)[C@H](CCC(N)=O)NC(=O)[C@H](CC(C)C)NC(=O)[C@H](CCCNC(=N)N)NC(=O)[C@H](C)NC(=O)CNC(=O)[C@H](CCC(=O)O)NC(=O)[C@H](CCCNC(=N)N)NC(=O)[C@H](CC(C)C)NC(=O)[C@H](CCCNC(=N)N)NC(=O)[C@H](CO)NC(=O)[C@H](CC(C)C)NC(=O)[C@H](CCC(=O)O)NC(=O)[C@H](CO)NC(=O)[C@@H](NC(=O)[C@H](Cc1ccccc1)NC(=O)[C@@H](NC(=O)CNC(=O)[C@H](CC(=O)O)NC(=O)[C@H](CO)NC(=O)[C@@H](N)Cc1cnc[nH]1)[C@@H](C)O)[C@@H](C)O)C(=O)N[C@H](C(N)=O)C(C)C was read as CBFb-RUNX1 inh 20.0%.
For Cc1ccc(NS(=O)(=O)c2c(C)nc3sccn3c2=O)c(C)c1 the results were Tb PFK inh -0.3% and PKM2 activator inconclusive.
For COc1cc(C(=O)N=c2sc3c(C)ccc(OC)c3n2C)cc(OC)c1OC the results were Tb PFK inh 0.8%, PKM2 activator -0.8%, GALK inhibitor 4.0% and CBFb-RUNX1 inh 9.1%.
CN(C)C(=O)c1ccc(-c2nc(N(C)C)c3ccccc3n2)cc1 was read as Luc counter 11.2µM*.
For O[C@@H](c1cc(-c2ccccc2)nc2c1ccc1ccccc12)C1CCCCN1 (stereo not given in full) the results were Luc counter -1.1%[7.66 µM].
CC(=O)Nc1sc(N/N=C/c2ccc(C)cc2)nc1-c1ccc(C)cc1 was read as Tb PFK inh -9.5%, PKM2 activator 7.08µM*, GALK inhibitor -2.1% and CBFb-RUNX1 inh -7.4%.
CCOc1ccc(/C=N/Nc2ccccn2)cc1 was read as Tb PFK inh -8.1%, PKM2 activator -19.6%, GALK inhibitor -2.0%, Luc counter 10µM* and CBFb-RUNX1 inh -17.2%.
For COc1ccc2c(c1)CC/C(=C\Nc1ccc3c(c1)OCO3)C2=O the results were Tb PFK inh -10.2%, PKM2 activator -0.8%, GALK inhibitor -1.1%, Luc counter -8.8% and CBFb-RUNX1 inh inconclusive.
For CCc1ccc(NS(=O)(=O)c2cc3c(cc2C)n(C)c(=O)c(=O)n3C)cc1 the results were Tb PFK inh -4.4% and PKM2 activator inconclusive.
